# From PubChem BioAssay (NCI)
# The panel holds about 83,000 compounds, 20% with a hit somewhere; the sample as a whole holds those more often.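 Testing used 96-well plates and a 48-hour single-concentration exposure. Example: -40 means 40% of the starting cells died.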 A number with no mark means an inactive call. The source made the active and inactive calls.
# Tested on: SK-MEL-28 melanoma
# Assay: NCI-60 one-dose screen, 48 h (100 = growth as untreated, 0 = no growth, -100 = all killed)
# Conditions: 10 µM unless noted
# Method: Growth inhibition of the SK-MEL-28 human tumor cell line is measured as a screen for anti-cancer activity. Cells are grown in 96 well plates and exposed to the test compound for 48 hours. Compounds are tested at a single concentration, which is 10^-5 M for most compounds. The reported endpoint is percent growth (GI% or GIPRCNT), where numbers from 0 - 100% represent growth inhibition, and numbers from -100% - 0 represent cell death. For example, a value of 40 represents 60% growth inhibition. A value of 0 means no net growth occurred over the course of the experiment. A value of -40 indicates 40% of cells at the beginning of the experiment died by the end of the experiment. A value of -100 means all cells are dead at the end of the experiment.
# NCI-60 Human Tumor Cell Lines Screen was performed using the standard one-dose NCI protocol, which is described in more detail at https://dtp.cancer.gov/discovery_development/nci-60/default.htm.
# Compounds with GIPRCNT values below 10 were considered active. Activity score was based on GIPRCNT using the following formula: […]
# Score is 0 for GIPRCNT values of 100 or above, 50 for GIPRCNT values of 0, and 100 for GIPRCNT values of -100.
row,Structure (SMILES),growth
1,COc1cc2nc(Nc3cccc(Cl)c3)nc(N)c2cc1OC,83.8%
2,C#Cc1cccc(Nc2ncnc3cc(OCCOC)c(OCCOC)cc23)c1,86.8%
3,CO[C@H]1C[C@@H]2CC[C@@H](C)[C@@](O)(O2)C(=O)C(=O)N2CCCC[C@H]2C(=O)O[C@H]([C@H](C)C[C@@H]2CC[C@@H](OCCO)[C@H](OC)C2)CC(=O)[C@H](C)/C=C(\C)[C@@H](O)[C@H](OC)C(=O)[C@H](C)C[C@H](C)\C=C/C=C/C=C/1C,44%
4,Cc1ccc(N=C2CSc3nnc(-c4csc5c4CCCC5)n3N2)cc1,63.2%
5,C=CC(=O)N(C)[C@H]1C[C@H]2OC(C)(C1OC)n1c3ccccc3c3c4c(c5c6ccccc6n2c5c31)C(=O)NC4 (stereo not given in full),5.52% (active)
6,COc1c(C(NC(=O)c2ccccc2)c2sccc2C)cc(Cl)c2cccnc12 (stereo not given),114%
7,Cn1cnc2c(F)c(Nc3ccc(Br)cc3F)c(C(=O)NOCCO)cc21,-3.38% (active)
8,CC(C)c1ccc(/C=N/Nc2nc3ccccc3s2)cc1,108%
9,Cc1cccc(NC(=O)[C@@H]2c3ccccc3C(=O)N(c3ccc(Cl)cc3)[C@H]2c2ccc(Cl)cc2)n1,69.2%
10,O=CC(OC(=O)c1ccccc1)C(OC(=O)c1ccccc1)C(COC(c1ccccc1)(c1ccccc1)c1ccccc1)OC(=O)c1ccccc1 (stereo not given),0.343% (active)
11,CNC(=O)c1ccc(Nc2ncc(C(F)(F)F)c(NCc3nccnc3N(C)S(C)(=O)=O)n2)cc1,1.14% (active)
12,CC(C)=CCc1cc2c(cc1O)C1=C(C(=O)C3=C(NCCS3(=O)=O)C1=O)C(C=C(C)C)O2 (stereo not given),24.3%
13,Clc1ccc(C(Cn2ccnc2)OCc2ccsc2Cl)c(Cl)c1 (stereo not given),77.2%
14,O=c1[nH]c([C@@H]2CCCN2)nc2c1oc1ccc(Cl)cc12,78.8%
15,Cc1cc(Nc2ncc(Cl)c(Nc3ccccc3S(=O)(=O)C(C)C)n2)c(OC(C)C)cc1C1CCNCC1,-99.3% (active)
16,C[C@@H](NC(=O)c1ncnc(N)c1Cl)c1ncc(C(=O)Nc2cc(C(F)(F)F)c(Cl)cn2)s1,9.63% (active)
17,N#Cc1c(-c2ccc(C(F)(F)F)cc2)cc(NCC2CCS(=O)(=O)CC2)n2c1nc1ccccc12,95.8%
18,O=C(NO)c1ccc(Cn2c(=O)n(-c3ccccc3F)c(=O)c3ccccc32)cc1,-21.5% (active)
19,CC1(/C=N/NC(N)=S)NC(=O)NC1=O (stereo not given),117%
20,O=C(NOC[C@H](O)CO)c1ccc(F)c(F)c1Nc1ccc(I)cc1F,-2.06% (active)

row,Structure (SMILES),growth
1,CCOC(=O)c1sc(NC(=O)COc2ccc(/C=C3\Cc4ccc(Cl)cc4C3=O)cc2)nc1C,127%
2,CCc1nc(C(N)=O)c(Nc2ccc(N3CCC(N4CCN(C)CC4)CC3)c(OC)c2)nc1NC1CCOCC1,24%
3,Cc1cc(-c2cc(O)ccc2Cl)cc2nnc(Nc3ccc(OCCN4CCCC4)cc3)nc12,-72.3% (active)
4,NC1(C(=O)N[C@@H](CCO)c2ccc(Cl)cc2)CCN(c2ncnc3[nH]ccc23)CC1,24.7%
5,COc1ccc(C(=O)c2cc(OC)c(OC)c(OC)c2)cc1/C=C/C(=O)c1ccc(F)cc1,13.1%
6,C=CC[n+]1c(/C=C2\Sc3ccccc3N2C)sc(-c2ccccc2)c1-c1ccccc1,33.5%
7,Nc1c2c(c(O)c3c1=C(CO)C=N3)=NCCS2=O (stereo not given),-17.4% (active)
8,CC(C)c1cc(CNc2nc(Nc3cc(C4CC4)[nH]n3)cc(N3CCN(C)CC3)n2)on1,-13.9% (active)
9,Cc1cc2c(-c3nc4ccccn4c3NC34CC5CC(CC(C5)C3)C4)c(O)c(O)cc2c(O)c1-c1c(C)cc2c(-c3nc4ccccn4c3NC34CC5CC(CC(C5)C3)C4)c(O)c(O)cc2c1O,17.3%
10,O=C(Cn1cncn1)Nc1ccc(-c2nc3ccccc3s2)cc1,111%
11,CCN(CC)CCN1C(=O)c2cccc3c(-c4ccc5c(c4)ncn5C4CCCCC4)ccc(c23)C1=O,-38.2% (active)
12,NC(=O)c1n[nH]n2c1nc(=O)c1c3c(sc12)CCCC3,120%
13,COC(=O)[C@]12CC[C@@H](C)[C@H](C)[C@@H]1C1=CC[C@@H]3[C@@]4(C)C(C#N)=CC(C)=C4CC[C@@]3(C)[C@]1(C)CC2,91.4%
14,Cc1cn(-c2cc(NC(=O)c3ccc(C)c(Nc4nccc(-c5cccnc5)n4)c3)cc(C(F)(F)F)c2)cn1,-27.1% (active)
15,Cc1cc(NCC(=O)Nc2ccc(-c3nc4ccccc4s3)cc2)no1,110%
16,Cc1ccc(-c2cc3c(SCC(=O)Nc4cc(C(F)(F)F)ccc4Cl)nccn3n2)cc1,84.8%
17,CN(C)CCOC(=O)Nc1nc2ccc(Sc3ccccc3)cc2[nH]1,63.7%
18,COc1ccc(/C(C)=C(\c2ccc(Cl)cc2)c2ccc(OCCN3CCCCCC3)cc2)cc1,71.6%
19,CCCCCCCC(=O)SCC/C=C/[C@@H]1CC(=O)NCc2nc(co2)C2=N[C@@](C)(CS2)C(=O)N[C@@H](C(C)C)C(=O)O1,-37.2% (active)
20,CCN1/C(=C/C=C/c2n(-c3ccccc3)c3ccc(-c4nc5ccccc5s4)cc3[n+]2CC)N(c2ccccc2)c2ccc(-c3nc4ccccc4s3)cc21,-8.49% (active)
